Assay results as given in PubChem BioAssay (NCATS).
Records with an inconclusive call do not appear. A call without a number means that no potency is given here. Activity calls are given as the source filed them. Unless noted, calls come from the whole dose curve; as a rule, active = well fitted curve in the direction sought with a large enough effect; inconclusive = small, poorly fitted or top-dose-only effect, or another doubt; inactive = no such curve, though single readings can be large; an effect the other way counts as inactive or inconclusive.

What was measured:
[1] = molecular target: Alpha-galactosidase A (Homo sapiens) (UniProt P06280); experiment: Counterscreen for Glucocerebrosidase Inhibitors: qHTS Assay for Human alpha-Galactosidase at pH 4.5 (AID 992)
Sequence of Alpha-galactosidase A (Homo sapiens) (P06280 whole entry, looked up): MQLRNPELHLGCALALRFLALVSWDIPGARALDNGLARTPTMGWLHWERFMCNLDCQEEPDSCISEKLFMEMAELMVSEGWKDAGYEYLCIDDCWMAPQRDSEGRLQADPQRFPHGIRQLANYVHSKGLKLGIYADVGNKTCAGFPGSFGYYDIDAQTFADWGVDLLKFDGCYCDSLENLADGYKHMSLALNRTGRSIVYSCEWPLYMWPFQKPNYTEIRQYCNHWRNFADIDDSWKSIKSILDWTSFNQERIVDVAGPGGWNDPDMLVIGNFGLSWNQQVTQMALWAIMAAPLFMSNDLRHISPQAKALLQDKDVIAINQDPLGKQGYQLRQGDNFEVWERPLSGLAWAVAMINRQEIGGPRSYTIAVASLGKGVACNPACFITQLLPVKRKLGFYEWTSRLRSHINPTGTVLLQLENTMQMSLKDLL
Summary of the method: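 Quantitative HTS: compounds tested from 0.7 nM up to 77 uM against 2 nM enzyme with 80 uM 4-MU alpha-D-galactopyranoside. The 20 min room-temperature reaction is stopped with 1M NaOH/1M glycine, pH 10.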

[2] = molecular target: alpha-glucosidase (Oryza sativa, rice) (UniProt Q653V4); experiment: Counterscreen for Glucocerebrosidase Inhibitors: qHTS Assay for Rice alpha-Glucosidase at pH 5.0 (AID 997)
Summary of the method: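 Rice alpha-glucosidase (4 nM final) with 400 uM 4-methylumbelliferyl-alpha-D-glucopyranoside in citrate buffer pH 5.0, 20 min at room temperature, stopped at pH 10; fluorescence 365/440 nm, compounds 0.7 nM–77 uM, AC50 from Hill fits.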

[3] = Cell Viability - LYMP2-016 (AID 984);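 note: cells exposed to compound for 24 hours at 37 °C; nearly all actives have a fitted effect of over 55% in size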; note: potency is the fitted concentration of half-maximal effect
Summary of the method: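 Concentration-dependent ATP depletion measured in LYMP2-016 lymphoblastoid cells, 24 h, 37 C; luciferase-based luminescent detection; Hill-equation AC50.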

[4] = Cell Viability - LYMP2-018 (AID 985);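 note: compound exposure lasted 24 hr at 37 °C; nearly all actives have a fitted effect of over 50% in size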; note: potency is the fitted concentration of half-maximal effect
Summary of the method: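 Luminescent ATP signal (CellTiter-Glo, read after 30 min at room temperature) reports viable cells after 24 hr compound treatment at 37 C. Concentration-response data were fitted to the standard Hill equation for AC50.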

[5] = Cell Viability - LYMP2-026 (AID 989); note: nearly all actives have a fitted effect of over 50% in size; note: potency is the fitted concentration of half-maximal effect
Summary of the method: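 Luminescent ATP signal (CellTiter-Glo, 30 min room temperature) measures viable lymphoblastoid cells after 24 hr compound treatment at 37 C. Decreased ATP reflects acute toxicity; AC50 values come from Hill-equation modeling.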

[6] = Cell Viability - LYMP1-002 - Assay at 24 hr (AID 993)
Summary of the method: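 Cells plated 2500/well, 5 hr 37 C; compounds added, 24 hr 37 C; CellTiter-Glo added, 30 min RT; luminescence read. Tetraoctylammonium bromide positive control. Hill-equation AC50.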

[7] = Cell Viability - LYMP2-022 (AID 987); note: nearly all actives have a fitted effect of over 55% in size; note: potency is the fitted concentration of half-maximal effect
Summary of the method: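 qHTS: human lymphoblastoid cells 2500/well; 5 hr 37 C; cpd added; 24 hr 37 C; CellTiter-Glo, 30 min RT; luminescence. AC50 via Hill fit; tetraoctylammonium bromide positive ctrl.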

[8] = Cell Viability - LYMP2-020 (AID 986); note: nearly all actives have a fitted effect of over 55% in size; note: potency is the fitted concentration of half-maximal effect
Summary of the method: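 Luminescent ATP signal (CellTiter-Glo, 30 min at room temperature) is the read-out after 24 h compound treatment of lymphoblastoid cells at 37 C. AC50 values come from Hill-equation fits across concentrations.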

[9] = Cell Viability - LYMP2-024 (AID 988); note: nearly all actives have a fitted effect of over 60% in size; note: potency is the fitted concentration of half-maximal effect
Summary of the method: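 Steps: seed 2500 cells/well, 5 hr 37 C; add compound, 24 hr 37 C; add CellTiter-Glo, 30 min room temperature; read luminescence. AC50 derived by Hill modelling of concentration-dependent ATP loss.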

[10] = Validation of Assay for Modulators of Lamin A Splicing (AID 1459; active = well fitted curve in the direction sought with a large enough effect in the signal ratio; the % refers to the signal ratio;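 note: cells exposed to compound for two days before reading; ratio rise marks activators and ratio drop marks inhibitors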)
Summary of the method: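 Dual-reporter HeLa S3 line (lamin A-EGFP minigene, DsRed2) treated with compounds 48 hrs, 0.5% DMSO final. Endpoint: EGFP/DsRed2 total intensity ratio from laser-scanning microplate cytometry.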

## CN=C(NC#N)Nc1ccc(C2=NNC(=O)C[C@@H]2C)cc1
[1]
  outcome: inactive
[2]
  outcome: inactive

## CCOc1ccc2c(c1)C(C)=CC(C)(C)N2
[3]
  Potency: inactive
[4]
  Potency: inactive
[5]
  Potency: inactive
[6]
  outcome: inactive

## CC(C)(C)NC(=O)[C@@H]1C[C@@H]2CCCC[C@@H]2CN1C[C@@H](O)[C@H](Cc1ccccc1)NC(=O)[C@H](CC(N)=O)NC(=O)c1ccc2ccccc2n1
[7]
  Potency: 50.1 µM (active)

## IC(I)I
[3]
  Potency: inactive
[4]
  Potency: inactive
[8]
  Potency: inactive
[7]
  Potency: inactive
[9]
  Potency: inactive
[5]
  Potency: inactive
[6]
  outcome: inactive

## O=C(O)CCC(=O)C(=O)O
[3]
  Potency: inactive
[4]
  Potency: inactive
[8]
  Potency: inactive
[7]
  Potency: inactive
[9]
  Potency: inactive
[5]
  Potency: inactive
[6]
  outcome: inactive

## O=CCCCC=O
[3]
  Potency: 25.1 µM (active)
[4]
  Potency: 20 µM (active)
[8]
  Potency: 15.8 µM (active)
[7]
  Potency: 10 µM (active)
[9]
  Potency: 12.6 µM (active)
[5]
  Potency: 25.1 µM (active)
[6]
  outcome: inactive

## Cc1ccccc1
[3]
  Potency: inactive
[4]
  Potency: inactive
[8]
  Potency: inactive
[7]
  Potency: inactive
[9]
  Potency: inactive
[5]
  Potency: inactive
[6]
  outcome: inactive

## CN1Cc2c(N)cccc2C(c2ccccc2)C1 (centres undefined)
[10]
  outcome: inactive

## CCCCCCCC/C=C\CCCCCCCC(=O)O
[3]
  Potency: inactive
[4]
  Potency: inactive
[8]
  Potency: inactive
[7]
  Potency: inactive
[9]
  Potency: inactive
[5]
  Potency: inactive
[6]
  outcome: inactive

## CC(C)=O
[3]
  Potency: inactive
[4]
  Potency: inactive
[8]
  Potency: inactive
[7]
  Potency: inactive
[9]
  Potency: inactive
[5]
  Potency: inactive
[6]
  outcome: inactive

## CC(O)CO (centres undefined)
[3]
  Potency: inactive
[4]
  Potency: inactive
[8]
  Potency: inactive
[7]
  Potency: inactive
[9]
  Potency: inactive
[5]
  Potency: inactive
[6]
  outcome: inactive

## Nc1ccn([C@H]2CS[C@@H](CO)O2)c(=O)n1
[3]
  Potency: inactive
[4]
  Potency: inactive
[8]
  Potency: inactive
[7]
  Potency: inactive
[9]
  Potency: inactive
[5]
  Potency: inactive
[6]
  outcome: inactive

## CCCCCCCC(=O)O
[3]
  Potency: inactive
[4]
  Potency: inactive
[8]
  Potency: inactive
[7]
  Potency: inactive
[9]
  Potency: inactive
[5]
  Potency: inactive
[6]
  outcome: inactive

## CC1=C2[C@@H]([C@H](C)CC[C@H]2/C=C(\C)C(=O)O)[C@H](O)C1
[3]
  Potency: inactive
[4]
  Potency: inactive
[8]
  Potency: inactive
[7]
  Potency: inactive
[9]
  Potency: inactive
[5]
  Potency: inactive
[6]
  outcome: inactive

## CCCCC/C=C\C/C=C\CCCCCCCC(=O)O
[3]
  Potency: inactive
[4]
  Potency: inactive
[8]
  Potency: inactive
[7]
  Potency: inactive
[9]
  Potency: inactive
[5]
  Potency: inactive
[6]
  outcome: inactive

## COc1ccc(CCNC[C@H](O)c2ccc(O)cc2)cc1OC
[1]
  outcome: inactive
[2]
  outcome: inactive

## CCOC(C)=O
[3]
  Potency: inactive
[4]
  Potency: inactive
[8]
  Potency: inactive
[7]
  Potency: inactive
[9]
  Potency: inactive
[5]
  Potency: inactive
[6]
  outcome: inactive

## CC1=C(/C=C/C(C)=C/C=C/C(C)=C/CO)C(C)(C)CCC1
[4]
  Potency: 50.1 µM (active)
[8]
  Potency: 50.1 µM (active)
[7]
  Potency: 39.8 µM (active)
[9]
  Potency: 50.1 µM (active)
[6]
  outcome: inactive

## CC[N+](C)(C)Cc1ccccc1Br
[1]
  outcome: inactive
[2]
  outcome: inactive
[10]
  outcome: inactive

## O=S(=O)(O)O
[3]
  Potency: inactive
[4]
  Potency: inactive
[8]
  Potency: inactive
[7]
  Potency: inactive
[9]
  Potency: inactive
[5]
  Potency: inactive
[6]
  outcome: inactive
